Screen size: about 2,400 compounds; about 2,100 (88%) were called active.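 Rule for the calls: active = inhibition above the average of every tested compound plus 3 SD (cut at about 3.8% in these data); inactive = the rest.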 The set was probably picked from earlier hits. A selection follows.

Sequence of Nuclear receptor subfamily 0 group B member 1 (Homo sapiens) (P51843 whole entry, looked up): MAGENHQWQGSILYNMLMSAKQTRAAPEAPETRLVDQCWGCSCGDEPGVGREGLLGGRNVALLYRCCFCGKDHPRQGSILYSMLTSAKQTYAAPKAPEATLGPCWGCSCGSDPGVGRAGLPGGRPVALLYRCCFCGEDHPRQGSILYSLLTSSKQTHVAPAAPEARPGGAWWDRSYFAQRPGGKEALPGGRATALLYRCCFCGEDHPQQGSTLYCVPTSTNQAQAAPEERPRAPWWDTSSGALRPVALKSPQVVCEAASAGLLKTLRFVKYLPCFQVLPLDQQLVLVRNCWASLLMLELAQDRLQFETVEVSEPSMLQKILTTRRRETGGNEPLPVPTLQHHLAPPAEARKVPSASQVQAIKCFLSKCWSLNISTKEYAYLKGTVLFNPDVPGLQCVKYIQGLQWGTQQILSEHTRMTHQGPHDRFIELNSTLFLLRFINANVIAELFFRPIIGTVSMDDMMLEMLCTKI

The test addresses Nuclear receptor subfamily 0 group B member 1 (Homo sapiens) (UniProt P51843). The experiment in a line: NR0B1 repressor blockers, StAR reporter readout – cell-based, luminescence, HEK293T, full-length DAX-1, SF-1 activated StAR promoter, confirmation (AID 652134).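 Note: 0% = DAX-1 cells with DMSO and 100% = no DAX-1 control cells with DMSO; active compounds raise luminescence by relieving repression of the StAR reporter.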 As to conditions: HEK293T StAR-promoter luciferase reporter, SF-1/DAX-1 repression; at 6.8 µM; stronger effect = higher value.
As usually defined, the inhibition is the relative decrease from the control value, in per cent. Regarding `Cc1ccc(-n2cc3ccc([N+](=O)[O-])cc3n2)cc1`, the inhibition was 12.1% (active).

As to `CCOc1cccc(/C=C/c2ccc3ccccc3n2)c1OC(C)=O`, the inhibition is 10.4% (active).

`COc1cc(C2c3cc4c(cc3C(O)C3COC(=O)C23)OCO4)cc(OC)c1OC` (stereo not drawn): the inhibition was 19.5% (active).

Regarding `O=C(Nc1ccc(NC(=O)c2cccs2)cn1)c1ccco1`, the inhibition is 12.9% (active).

With `Cc1cc(N)n2nc(-c3ccc(C(C)(C)C)cc3)cc2n1`, the inhibition was 13.7% (active).

As for `O=C(CCc1ccccc1)Nc1ncc([N+](=O)[O-])s1`, the inhibition is 3.12% (inactive).

`CC1CCN(C(=O)COC(=O)c2cc(=O)[nH]c3ccccc23)CC1`: the inhibition was 9.14% (active).

On to `CCc1ccc(NC2Nc3cc(C)nn3S2)cc1` (stereo not drawn), for which the inhibition is 10.6% (active).

As to `C(=N\Nc1ccc2ccccc2n1)/c1ccc2c(c1)OCO2`, the inhibition is 13.2% (active).

Turning to `O=C(NC(=S)Nc1ccc(Cl)cc1Cl)C1CC1`, the inhibition was 5.19% (active).

Take `Cc1ccnc(NC(=O)CNC(=O)c2ccccc2)c1`: the inhibition was 3.68% (active).

For `Cc1cc(C(=O)NCCc2ccc(Cl)cc2)c(C)o1`, the inhibition is 3.8% (active).

Take `Cc1c(C(=O)Nc2ccccn2)oc2ccc(Br)cc12`: the inhibition was 12.8% (active).

`Cc1cccc(NC(=O)/C=C/c2ccc3c(c2)OCO3)n1`: the inhibition was 13.6% (active).

Turning to `Cc1cc(C)c(C)c(S(=O)(=O)N2CCN(C(=O)c3ccc4c(=O)n5c(nc4c3)CCC5)CC2)c1C`, the inhibition was 0.85% (inactive).

Consider `NC(=O)CSc1nnc(NC(=O)c2ccc3ccccc3c2)s1`, for which the inhibition is 10% (active).

For the compound `Cc1nc(NC(=O)c2ccc3c(c2)OCCO3)ccc1Br`, the inhibition was 12.1% (active).

Turning to `COc1ccc(CCOC2OC(CO)C(OC(=O)/C=C/c3ccc(O)c(OC)c3)C(O[C@H]3O[C@@H](C)[C@H](O)[C@@H](O)[C@H]3O)C2O)cc1O` (stereo partly drawn), the inhibition was 2.5% (inactive).

As for `O=C(Nc1ccccc1)Nc1nc2ccccc2s1`, the inhibition is 14.6% (active).

With `CC[C@]1(O)CC2CN(CCc3c([nH]c4ccccc34)[C@@](C(=O)OC)(c3cc4c(cc3OC)N(C=O)[C@H]3[C@@](O)(C(=O)OC)[C@H](OC(C)=O)[C@]5(CC)C=CCN6CC[C@]43[C@@H]65)C2)C1` (stereo partly drawn), the inhibition was 17.7% (active).

Take `O=C(Nc1ncccc1O)c1ccc(S(=O)(=O)N2CCCC2)cc1`: the inhibition is 10.3% (active).

For `CCOc1ccc(-c2nnc(-c3ccco3)o2)cc1`, the inhibition was 9.81% (active).

As for `CC1CCCN(c2ccc(C(=O)NCCc3ccccc3)cn2)C1` (stereo not drawn), the inhibition is 7.54% (active).

(Values after PubChem BioAssay AID652134 (The Scripps Research Institute Molecular Screening Center, 2013).)
